# Assay results published in the supplement of paper PMC4466140.
# Assays:
# Assay in all cases: SPOT peptide array binding signal intensity (averaged, normalized) (arbitrary units (background-subtracted, floor 0; scale differs between SH3 domains)); higher = stronger binding of the SH3 domain to the peptide
# [1] = molecular target: AgAbp1
# Procedure: (§1)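 GST-tagged SH3 domains from S. cerevisiae (Sc), A. gossypii (Ag), C. albicans (Ca) and S. pombe (Sp) were incubated at 10 ug/ml overnight at 4 C on cellulose SPOT membranes carrying 292 synthetic 15-mer peptides mined from the S. cerevisiae proteome (cysteines replaced by serines). Binding was detected with anti-GST antibody, HRP secondary and chemiluminescence, quantified with Genespotter, and reported as normalized spot intensities averaged over biological replicates.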
# [2] = molecular target: AgBbc1
# Procedure: as §1
# [3] = molecular target: AgBem1-D1
# Procedure: as §1
# [4] = molecular target: AgBzz1-D1
# Procedure: as §1
# [5] = molecular target: AgBzz1-D2
# Procedure: as §1
# [6] = molecular target: AgCyk3
# Procedure: as §1
# [7] = molecular target: AgFus1
# Procedure: as §1
# [8] = molecular target: AgHof1
# Procedure: as §1
# [9] = molecular target: AgHse1
# Procedure: as §1
# [10] = molecular target: AgLsb1
# Procedure: as §1
# [11] = molecular target: AgLsb4
# Procedure: as §1
# [12] = molecular target: AgMyo5
# Procedure: as §1
# [13] = molecular target: AgNbp2
# Procedure: as §1
# [14] = molecular target: AgRvs167
# Procedure: as §1
# [15] = molecular target: AgSho1
# Procedure: as §1
# [16] = molecular target: AgSla1-D1-D2
# Procedure: as §1
# [17] = molecular target: AgSla1-D3
# Procedure: as §1
# [18] = molecular target: CaAbp1-D1
# Procedure: as §1
# [19] = molecular target: CaAbp1-D2
# Procedure: as §1
# [20] = molecular target: CaBbc1
# Procedure: as §1
# [21] = molecular target: CaBem1-D1
# Procedure: as §1
# [22] = molecular target: CaBzz1-D1
# Procedure: as §1
# [23] = molecular target: CaBzz1-D2
# Procedure: as §1
# [24] = molecular target: CaCyk3
# Procedure: as §1
# [25] = molecular target: CaFus1
# Procedure: as §1
# [26] = molecular target: CaHof1
# Procedure: as §1
# [27] = molecular target: CaHse1
# Procedure: as §1
# [28] = molecular target: CaLsb1
# Procedure: as §1
# [29] = molecular target: CaLsb4
# Procedure: as §1
# [30] = molecular target: CaMyo5
# Procedure: as §1
# [31] = molecular target: CaNbp2
# Procedure: as §1
# [32] = molecular target: CaRvs167
# Procedure: as §1
# [33] = molecular target: CaRvs167-3
# Procedure: as §1
# [34] = molecular target: CaSho1
# Procedure: as §1
# [35] = molecular target: CaSla1-D1-D2
# Procedure: as §1
# [36] = molecular target: CaSla1-D3
# Procedure: as §1
# [37] = molecular target: ScAbp1
# Procedure: as §1
# [38] = molecular target: ScBbc1
# Procedure: as §1
# [39] = molecular target: ScBem1-D1
# Procedure: as §1
# [40] = molecular target: ScBzz1-D1
# Procedure: as §1
# [41] = molecular target: ScBzz1-D2
# Procedure: as §1
# [42] = molecular target: ScCyk3
# Procedure: as §1
# [43] = molecular target: ScFus1
# Procedure: as §1
# [44] = molecular target: ScHof1
# Procedure: as §1
# [45] = molecular target: ScHse1
# Procedure: as §1
# [46] = molecular target: ScLsb1
# Procedure: as §1
# [47] = molecular target: ScLsb2
# Procedure: as §1
# [48] = molecular target: ScLsb3
# Procedure: as §1
# [49] = molecular target: ScLsb4
# Procedure: as §1
# [50] = molecular target: ScMyo3
# Procedure: as §1
# [51] = molecular target: ScMyo5
# Procedure: as §1
# [52] = molecular target: ScNbp2
# Procedure: as §1
# [53] = molecular target: ScPex13
# Procedure: as §1
# [54] = molecular target: ScRvs167
# Procedure: as §1
# [55] = molecular target: ScSho1
# Procedure: as §1
# [56] = molecular target: ScSla1-D1-D2
# Procedure: as §1
# [57] = molecular target: ScSla1-D3
# Procedure: as §1
# [58] = molecular target: SpAbp1-D1
# Procedure: as §1
# [59] = molecular target: SpBbc1
# Procedure: as §1
# [60] = molecular target: SpBzz1-D1
# Procedure: as §1
# [61] = molecular target: SpBzz1-D2
# Procedure: as §1
# [62] = molecular target: SpCyk3
# Procedure: as §1
# [63] = molecular target: SpHof1
# Procedure: as §1
# [64] = molecular target: SpHof1-2
# Procedure: as §1
# [65] = molecular target: SpHof1-3
# Procedure: as §1
# [66] = molecular target: SpHse1
# Procedure: as §1
# [67] = molecular target: SpLsb1
# Procedure: as §1
# [68] = molecular target: SpLsb4
# Procedure: as §1
# [69] = molecular target: SpMyo1
# Procedure: as §1
# [70] = molecular target: SpNbp2
# Procedure: as §1
# [71] = molecular target: SpPex13
# Procedure: as §1
# [72] = molecular target: SpRvs167
# Procedure: as §1
# [73] = molecular target: SpSla1-D1-D2
# Procedure: as §1
# [74] = molecular target: SpSla1-D3
# Procedure: as §1
binder,measurement,setting,value
KLSRGRYGLPLSSRP,SPOT peptide array binding signal intensity,[1],34
same,SPOT peptide array binding signal intensity,[2],30
same,SPOT peptide array binding signal intensity,[3],37
same,SPOT peptide array binding signal intensity,[4],59
same,SPOT peptide array binding signal intensity,[5],55.5
same,SPOT peptide array binding signal intensity,[6],7.5
same,SPOT peptide array binding signal intensity,[7],65
same,SPOT peptide array binding signal intensity,[8],20.5
same,SPOT peptide array binding signal intensity,[9],187
same,SPOT peptide array binding signal intensity,[10],63
same,SPOT peptide array binding signal intensity,[11],29
same,SPOT peptide array binding signal intensity,[12],≤ 0
same,SPOT peptide array binding signal intensity,[13],39
same,SPOT peptide array binding signal intensity,[14],4.33
same,SPOT peptide array binding signal intensity,[15],6
same,SPOT peptide array binding signal intensity,[16],41
same,SPOT peptide array binding signal intensity,[17],3.75
same,SPOT peptide array binding signal intensity,[18],380
same,SPOT peptide array binding signal intensity,[19],273
same,SPOT peptide array binding signal intensity,[20],101
same,SPOT peptide array binding signal intensity,[21],19
same,SPOT peptide array binding signal intensity,[22],146
same,SPOT peptide array binding signal intensity,[23],100
same,SPOT peptide array binding signal intensity,[24],6.5
same,SPOT peptide array binding signal intensity,[25],86
same,SPOT peptide array binding signal intensity,[26],0.5
same,SPOT peptide array binding signal intensity,[27],2
same,SPOT peptide array binding signal intensity,[28],1.5
same,SPOT peptide array binding signal intensity,[29],37
same,SPOT peptide array binding signal intensity,[30],2
same,SPOT peptide array binding signal intensity,[31],110
same,SPOT peptide array binding signal intensity,[32],6.5
same,SPOT peptide array binding signal intensity,[33],13.5
same,SPOT peptide array binding signal intensity,[34],59.5
same,SPOT peptide array binding signal intensity,[35],≤ 0
same,SPOT peptide array binding signal intensity,[36],0.25
same,SPOT peptide array binding signal intensity,[37],24
same,SPOT peptide array binding signal intensity,[38],8.5
same,SPOT peptide array binding signal intensity,[39],14
same,SPOT peptide array binding signal intensity,[40],21
same,SPOT peptide array binding signal intensity,[41],20
same,SPOT peptide array binding signal intensity,[42],59
same,SPOT peptide array binding signal intensity,[43],102
same,SPOT peptide array binding signal intensity,[44],≤ 0
same,SPOT peptide array binding signal intensity,[45],754
same,SPOT peptide array binding signal intensity,[46],89
same,SPOT peptide array binding signal intensity,[47],7
same,SPOT peptide array binding signal intensity,[48],16
same,SPOT peptide array binding signal intensity,[49],15
same,SPOT peptide array binding signal intensity,[50],6
same,SPOT peptide array binding signal intensity,[51],8.5
same,SPOT peptide array binding signal intensity,[52],86.5
same,SPOT peptide array binding signal intensity,[53],7.25
same,SPOT peptide array binding signal intensity,[54],12.8
same,SPOT peptide array binding signal intensity,[55],112
same,SPOT peptide array binding signal intensity,[56],91.5
same,SPOT peptide array binding signal intensity,[57],2
same,SPOT peptide array binding signal intensity,[58],146
same,SPOT peptide array binding signal intensity,[59],2
same,SPOT peptide array binding signal intensity,[60],163
RRLRDKYKLPIVDAD,SPOT peptide array binding signal intensity,[1],38
same,SPOT peptide array binding signal intensity,[2],20.8
same,SPOT peptide array binding signal intensity,[3],52
same,SPOT peptide array binding signal intensity,[4],32
same,SPOT peptide array binding signal intensity,[5],61.5
same,SPOT peptide array binding signal intensity,[6],1
same,SPOT peptide array binding signal intensity,[7],163
same,SPOT peptide array binding signal intensity,[8],17
same,SPOT peptide array binding signal intensity,[9],748
same,SPOT peptide array binding signal intensity,[10],6
same,SPOT peptide array binding signal intensity,[11],18
same,SPOT peptide array binding signal intensity,[12],0.75
same,SPOT peptide array binding signal intensity,[13],63
same,SPOT peptide array binding signal intensity,[14],3.33
same,SPOT peptide array binding signal intensity,[15],83
same,SPOT peptide array binding signal intensity,[16],299
same,SPOT peptide array binding signal intensity,[17],3
same,SPOT peptide array binding signal intensity,[18],311
same,SPOT peptide array binding signal intensity,[19],326
same,SPOT peptide array binding signal intensity,[20],13
same,SPOT peptide array binding signal intensity,[21],5.5
same,SPOT peptide array binding signal intensity,[22],180
same,SPOT peptide array binding signal intensity,[23],34.5
same,SPOT peptide array binding signal intensity,[24],3
same,SPOT peptide array binding signal intensity,[25],318
same,SPOT peptide array binding signal intensity,[26],0.5
same,SPOT peptide array binding signal intensity,[27],12.2
same,SPOT peptide array binding signal intensity,[28],1
same,SPOT peptide array binding signal intensity,[29],13
same,SPOT peptide array binding signal intensity,[30],1.5
same,SPOT peptide array binding signal intensity,[31],102
same,SPOT peptide array binding signal intensity,[32],5.5
same,SPOT peptide array binding signal intensity,[33],42.5
same,SPOT peptide array binding signal intensity,[34],241
same,SPOT peptide array binding signal intensity,[35],5
same,SPOT peptide array binding signal intensity,[36],1.75
same,SPOT peptide array binding signal intensity,[37],14.5
same,SPOT peptide array binding signal intensity,[38],8.5
same,SPOT peptide array binding signal intensity,[39],26
same,SPOT peptide array binding signal intensity,[40],18
same,SPOT peptide array binding signal intensity,[41],23
same,SPOT peptide array binding signal intensity,[42],22
same,SPOT peptide array binding signal intensity,[43],115
same,SPOT peptide array binding signal intensity,[44],1
same,SPOT peptide array binding signal intensity,[45],1110
same,SPOT peptide array binding signal intensity,[46],9
same,SPOT peptide array binding signal intensity,[47],7.5
same,SPOT peptide array binding signal intensity,[48],90
same,SPOT peptide array binding signal intensity,[49],8
same,SPOT peptide array binding signal intensity,[50],2.5
same,SPOT peptide array binding signal intensity,[51],1.5
same,SPOT peptide array binding signal intensity,[52],90
same,SPOT peptide array binding signal intensity,[53],0.5
same,SPOT peptide array binding signal intensity,[54],3.33
same,SPOT peptide array binding signal intensity,[55],411
same,SPOT peptide array binding signal intensity,[56],36.5
same,SPOT peptide array binding signal intensity,[57],13
same,SPOT peptide array binding signal intensity,[58],88.5
same,SPOT peptide array binding signal intensity,[59],0.75
same,SPOT peptide array binding signal intensity,[60],56
same,SPOT peptide array binding signal intensity,[61],0.5
same,SPOT peptide array binding signal intensity,[62],2.5
same,SPOT peptide array binding signal intensity,[63],54.5
same,SPOT peptide array binding signal intensity,[64],12
same,SPOT peptide array binding signal intensity,[65],318
same,SPOT peptide array binding signal intensity,[66],346
same,SPOT peptide array binding signal intensity,[67],49.2
same,SPOT peptide array binding signal intensity,[68],44
same,SPOT peptide array binding signal intensity,[69],1.25
same,SPOT peptide array binding signal intensity,[70],105
same,SPOT peptide array binding signal intensity,[71],9
same,SPOT peptide array binding signal intensity,[72],0.833
same,SPOT peptide array binding signal intensity,[73],3
same,SPOT peptide array binding signal intensity,[74],6
